Measurements published in the supplement of paper PMC8728848.
About 410 targets per protein were measured; listed, in parts, are those with the strongest signals and a random draw of the rest.

Key:
Experiment in all cases: glycan array binding signal (z-score within array); higher = stronger binding
Conditions in all cases: glycan notation: IUPAC condensed, linker removed; mutation: D109R
[1] = biological target: Fuc(a1-2)Gal(b1-3)GlcNAc(b1-3)Gal(b1-4)Glc
Outline: (§1)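 From the Consortium for Functional Glycomics database, 3228 arrays were curated, keeping only those whose protein sequence was available. Binding is given as a within-array Z-score averaged across arrays sharing a protein sequence and across linkers. Negative Z-scores can be read as non-binding.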

[2] = biological target: Fuc(a1-2)Gal(b1-3)[Fuc(a1-4)]GlcNAc(b1-3)[Gal(b1-4)GlcNAc(b1-6)]Gal(b1-4)Glc
Outline: as §1

[3] = biological target: Fuc(a1-2)Gal6S(b1-3)GlcNAc6S
Outline: as §1

[4] = biological target: Fuc(a1-2)Gal6S(b1-4)Glc6S
Outline: as §1

[5] = biological target: Fuc(a1-2)[Gal(a1-3)]Gal(b1-3)GlcNAc(b1-3)GalNAc
Outline: as §1

[6] = biological target: Fuc(a1-2)[Gal(a1-3)]Gal(b1-4)GlcNAc(b1-3)GalNAc
Outline: as §1

[7] = biological target: Fuc(a1-2)[GalNAc(b1-3)]Gal
Outline: as §1

[8] = biological target: Fuc(a1-3)[Gal3S(b1-4)]GlcNAc6S
Outline: as §1

Gal(a1-3)Gal(b1-4)GlcNAc = biological target: Gal(a1-3)Gal(b1-4)GlcNAc
Outline: as §1

Gal(a1-4)Gal(b1-4)GlcNAc = biological target: Gal(a1-4)Gal(b1-4)GlcNAc
Outline: as §1

Gal(b1-3)Gal(b1-4)GlcNAc = biological target: Gal(b1-3)Gal(b1-4)GlcNAc
Outline: as §1

Gal(b1-3)GalNAc = biological target: Gal(b1-3)GalNAc
Outline: as §1

[9] = biological target: Gal(b1-3)GalNAc(a1-3)[Fuc(a1-2)]Gal(b1-4)GlcNAc
Outline: as §1

[10] = biological target: Gal(b1-3)GlcNAc(a1-6)Gal(b1-4)GlcNAc
Outline: as §1

[11] = biological target: Gal(b1-3)GlcNAc(b1-2)[Gal(b1-3)GlcNAc(b1-6)]Man(a1-6)[Gal(b1-3)GlcNAc(b1-2)Man(a1-3)]Man(b1-4)GlcNAc(b1-4)GlcNAc
Outline: as §1

[12] = biological target: Gal(b1-3)GlcNAc(b1-3)Gal(b1-4)GlcNAc(b1-6)[Gal(b1-3)GlcNAc(b1-3)]Gal(b1-4)Glc
Outline: as §1

[13] = biological target: Gal(b1-3)[Fuc(a1-4)]GlcNAc
Outline: as §1

Gal(b1-4)Glc = biological target: Gal(b1-4)Glc
Outline: as §1

[14] = biological target: Gal(b1-4)GlcNAc(a1-6)Gal(b1-4)GlcNAc
Outline: as §1

[15] = biological target: Gal(b1-4)GlcNAc(b1-2)Man(a1-3)[GlcNAc(b1-2)Man(a1-6)]Man(b1-4)GlcNAc(b1-4)GlcNAc
Outline: as §1

[16] = biological target: Gal(b1-4)GlcNAc(b1-3)Gal(b1-4)GlcNAc(b1-2)[Gal(b1-4)GlcNAc(b1-3)Gal(b1-4)GlcNAc(b1-6)]Man(a1-6)[Gal(b1-4)GlcNAc(b1-3)Gal(b1-4)GlcNAc(b1-2)Man(a1-3)]Man(b1-4)GlcNAc(b1-4)[Fuc(a1-6)]GlcNAc
Outline: as §1

[17] = biological target: Gal(b1-4)GlcNAc(b1-3)Gal(b1-4)GlcNAc(b1-3)Gal(b1-4)GlcNAc(b1-2)[Gal(b1-4)GlcNAc(b1-3)Gal(b1-4)GlcNAc(b1-3)Gal(b1-4)GlcNAc(b1-6)]Man(a1-6)[Gal(b1-4)GlcNAc(b1-3)Gal(b1-4)GlcNAc(b1-3)Gal(b1-4)GlcNAc(b1-2)Man(a1-3)]Man(b1-4)GlcNAc(b1-4)[Fuc(a1-6)]GlcNAc
Outline: as §1

[18] = biological target: Gal(b1-4)GlcNAc(b1-3)Gal(b1-4)GlcNAc(b1-3)Gal(b1-4)GlcNAc(b1-3)Gal(b1-4)GlcNAc(b1-2)Man(a1-3)[Gal(b1-4)GlcNAc(b1-3)Gal(b1-4)GlcNAc(b1-3)Gal(b1-4)GlcNAc(b1-3)Gal(b1-4)GlcNAc(b1-2)Man(a1-6)]Man(b1-4)GlcNAc(b1-4)GlcNAc
Outline: as §1

[19] = biological target: Gal(b1-4)GlcNAc(b1-3)Gal(b1-4)GlcNAc(b1-3)Gal(b1-4)GlcNAc(b1-3)Gal(b1-4)GlcNAc(b1-2)[Gal(b1-4)GlcNAc(b1-3)Gal(b1-4)GlcNAc(b1-3)Gal(b1-4)GlcNAc(b1-3)Gal(b1-4)GlcNAc(b1-6)]Man(a1-6)[Gal(b1-4)GlcNAc(b1-3)Gal(b1-4)GlcNAc(b1-3)Gal(b1-4)GlcNAc(b1-3)Gal(b1-4)GlcNAc(b1-2)Man(a1-3)]Man(b1-4)GlcNAc(b1-4)[Fuc(a1-6)]GlcNAc
Outline: as §1

[20] = biological target: Gal(b1-4)GlcNAc(b1-3)Gal(b1-4)GlcNAc(b1-3)Gal(b1-4)GlcNAc(b1-3)Gal(b1-4)GlcNAc(b1-3)Gal(b1-4)GlcNAc(b1-2)Man(a1-3)[Gal(b1-4)GlcNAc(b1-3)Gal(b1-4)GlcNAc(b1-3)Gal(b1-4)GlcNAc(b1-3)Gal(b1-4)GlcNAc(b1-3)Gal(b1-4)GlcNAc(b1-2)Man(a1-6)]Man(b1-4)GlcNAc(b1-4)GlcNAc
Outline: as §1

[21] = biological target: Gal(b1-4)GlcNAc(b1-3)Gal(b1-4)GlcNAc(b1-3)Gal(b1-4)GlcNAc(b1-3)Gal(b1-4)GlcNAc(b1-3)Gal(b1-4)GlcNAc(b1-2)[Gal(b1-4)GlcNAc(b1-3)Gal(b1-4)GlcNAc(b1-3)Gal(b1-4)GlcNAc(b1-3)Gal(b1-4)GlcNAc(b1-3)Gal(b1-4)GlcNAc(b1-6)]Man(a1-6)[Gal(b1-4)GlcNAc(b1-3)Gal(b1-4)GlcNAc(b1-3)Gal(b1-4)GlcNAc(b1-3)Gal(b1-4)GlcNAc(b1-3)Gal(b1-4)GlcNAc(b1-2)Man(a1-3)]Man(b1-4)GlcNAc(b1-4)[Fuc(a1-6)]GlcNAc
Outline: as §1

Gal3S(b1-3)GlcNAc = biological target: Gal3S(b1-3)GlcNAc
Outline: as §1

Gal6P(b1-4)GlcNAc = biological target: Gal6P(b1-4)GlcNAc
Outline: as §1

GalNAc(b1-3)GalNAc = biological target: GalNAc(b1-3)GalNAc
Outline: as §1

[22] = biological target: GalNAc(b1-4)GlcNAc(b1-3)GalNAc(b1-4)GlcNAc
Outline: as §1

GalNAc3S(b1-4)GlcNAc3S = biological target: GalNAc3S(b1-4)GlcNAc3S
Outline: as §1

[23] = biological target: GalNAc3S(b1-4)[Fuc(a1-3)]GlcNAc
Outline: as §1

[24] = biological target: GlcNAc(a1-6)Gal(b1-4)GlcNAc
Outline: as §1

[25] = biological target: GlcNAc(b1-4)GlcNAc(b1-4)GlcNAc
Outline: as §1

[26] = biological target: GlcNAc(b1-4)GlcNAc(b1-4)GlcNAc(b1-4)GlcNAc(b1-4)GlcNAc
Outline: as §1

[27] = biological target: GlcNAc6S(b1-3)Gal(b1-4)GlcNAc
Outline: as §1

MurNAc(b1-4)GlcNAc = biological target: MurNAc(b1-4)GlcNAc
Outline: as §1

[28] = biological target: Neu5Ac(a2-3)Gal(b1-3)GalNAc(b1-3)Gal(a1-4)Gal(b1-4)Glc
Outline: as §1

[29] = biological target: Neu5Ac(a2-3)Gal(b1-4)GlcNAc(b1-2)Man(a1-3)[Neu5Ac(a2-3)Gal(b1-4)GlcNAc(b1-2)Man(a1-6)]Man(b1-4)GlcNAc(b1-4)[Fuc(a1-6)]GlcNAc
Outline: as §1

[30] = biological target: Neu5Ac(a2-6)Gal(b1-4)GlcNAc(b1-2)Man(a1-3)[Neu5Ac(a2-3)Gal(b1-4)GlcNAc(b1-2)Man(a1-6)]Man(b1-4)GlcNAc(b1-4)GlcNAc
Outline: as §1

[31] = biological target: Neu5Ac(a2-6)Gal(b1-4)GlcNAc(b1-2)Man(a1-3)[Neu5Ac(a2-6)Gal(b1-4)GlcNAc(b1-2)Man(a1-6)]Man(b1-4)GlcNAc(b1-4)[Fuc(a1-6)]GlcNAc
Outline: as §1

[32] = biological target: Neu5Ac(a2-6)Gal(b1-4)GlcNAc(b1-3)Gal(b1-4)GlcNAc(b1-3)GalNAc
Outline: as §1

[33] = biological target: Neu5Ac(a2-6)Gal(b1-4)GlcNAc(b1-3)[Neu5Ac(a2-6)Gal(b1-4)GlcNAc(b1-6)]GalNAc
Outline: as §1

[34] = biological target: Neu5Ac(a2-6)Gal(b1-4)GlcNAc6S
Outline: as §1

[35] = biological target: Neu5Ac(a2-6)GalNAc(b1-4)GlcNAc
Outline: as §1

[36] = biological target: Neu5Ac(a2-8)Neu5Ac(a2-8)Neu5Ac(a2-3)Gal(b1-4)Glc
Outline: as §1

[37] = biological target: Neu5Ac(a2-8)Neu5Ac(a2-8)Neu5Ac(a2-3)[GalNAc(b1-4)]Gal(b1-4)Glc
Outline: as §1

B1: MpL2 (Macrolepiota procera) (protein)
chain: MSTQVSSGQTYKITNVKAGTVIDLSGEDNKSIIGYPYHSGKNQQWTFNWTGKAWTLRSASSGSYLGIEGTPADGTRLVAVNDPFEWHIWRDEANENAFRIFVPFTNYNLRLSGYGDTTPGTPVQLWWTWEGLHQTWTIDRP
- glycan array binding signal (z-score) [1]: -0.257
- glycan array binding signal (z-score) [2]: -0.099
- glycan array binding signal (z-score) [3]: -0.247
- glycan array binding signal (z-score) [4]: -0.259
- glycan array binding signal (z-score) [5]: -0.266
- glycan array binding signal (z-score) [6]: -0.251
- glycan array binding signal (z-score) [7]: -0.247
- glycan array binding signal (z-score) [8]: -0.255
- glycan array binding signal (z-score) (Gal(a1-3)Gal(b1-4)GlcNAc): -0.264
- glycan array binding signal (z-score) (Gal(a1-4)Gal(b1-4)GlcNAc): -0.289
- glycan array binding signal (z-score) (Gal(b1-3)Gal(b1-4)GlcNAc): -0.255
- glycan array binding signal (z-score) (Gal(b1-3)GalNAc): -0.256
- glycan array binding signal (z-score) [9]: -0.201
- glycan array binding signal (z-score) [10]: 3.81
- glycan array binding signal (z-score) [11]: 3.46
- glycan array binding signal (z-score) [12]: 3.65
- glycan array binding signal (z-score) [13]: -0.267
- glycan array binding signal (z-score) (Gal(b1-4)Glc): -0.244
- glycan array binding signal (z-score) [14]: 12.2
- glycan array binding signal (z-score) [15]: -0.001
- glycan array binding signal (z-score) [16]: 3.95
- glycan array binding signal (z-score) [17]: 3.9
- glycan array binding signal (z-score) [18]: 3.84
- glycan array binding signal (z-score) [19]: 4.36
- glycan array binding signal (z-score) [20]: 3.94
- glycan array binding signal (z-score) [21]: 4.48
- glycan array binding signal (z-score) (Gal3S(b1-3)GlcNAc): -0.276
- glycan array binding signal (z-score) (Gal6P(b1-4)GlcNAc): -0.218
- glycan array binding signal (z-score) (GalNAc(b1-3)GalNAc): -0.254
- glycan array binding signal (z-score) [22]: 3.89
- glycan array binding signal (z-score) (GalNAc3S(b1-4)GlcNAc3S): -0.255
- glycan array binding signal (z-score) [23]: -0.254
- glycan array binding signal (z-score) [24]: 6.07
- glycan array binding signal (z-score) [25]: -0.248
- glycan array binding signal (z-score) [26]: -0.246
- glycan array binding signal (z-score) [27]: 0.055
- glycan array binding signal (z-score) (MurNAc(b1-4)GlcNAc): -0.259
- glycan array binding signal (z-score) [28]: -0.241
- glycan array binding signal (z-score) [29]: -0.215
- glycan array binding signal (z-score) [30]: -0.261
- glycan array binding signal (z-score) [31]: -0.223
- glycan array binding signal (z-score) [32]: -0.261
- glycan array binding signal (z-score) [33]: -0.255
- glycan array binding signal (z-score) [34]: -0.289
- glycan array binding signal (z-score) [35]: -0.301
- glycan array binding signal (z-score) [36]: -0.272
- glycan array binding signal (z-score) [37]: -0.234
